In the library only some 21% were active in any assay of this set; here they are far more common.
TDP1 cell noCPT: qHTS for Inhibitors of human tyrosyl-DNA phosphodiesterase 1 (TDP1): qHTS in cells in absence of CPT; DT40 Tdp1-/- hTDP1 cells, no CPT, ATP luminescence, 48 h; Potency, µM (highest dose often 46.2 µM), for the others: at the top dose activity change, negative = growth inhibition, usual class: inhibitors; actives 15% (n = 420,000); AID 686978, 2013; note: potency is the fitted concentration of half-maximal effect; nearly all actives have a fitted effect of over 55% in size
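Growth kinetics read by CellTiter-Glo luminescence after ≥48 hr at 37 °C. Cells: DT40 Tdp1-/- stably carrying human TDP1, 400 per well, compound exposure in the absence of CPT (DMSO vehicle).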
IL-1B inflam inh: inflammasome signaling inhibition, IL-1 beta readout; THP-1 LPS/ATP IL-1B secretion, AlphaLISA, 16 h; active compounds read low; actives 4.7% (n = 360,000); activity change, % at 57.5 µM; AID 743279; in the data active = activity change below about -50%; inconclusive = mostly about -30% to -49%
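Secreted IL-1B measured by AlphaLISA bead assay after 16 h compound exposure of THP-1 cells; compounds (final up to 57.5 uM) added 1 h before LPS (250 ng/mL) and ATP (1.25 mM) stimulation; lower signal means less secretion.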
DT40 TDP1 CPT: DT40-hTDP1 cell growth loss with CPT; actives 12% (n = 420,000); AID 686979; Potency, µM (series often up to 46.2 µM), for the others: at the highest dose activity change, negative = growth inhibition, actives largely listed as inhibitors; chicken DT40 Tdp1-/-;hTDP1 cells + 20 nM CPT, ATP luminescence, 48 h; note: potency is the fitted concentration of half-maximal effect; nearly all actives have a fitted effect of over 55% in size
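Chicken DT40 Tdp1-/- cells complemented with human TDP1, 400 cells/well, exposed to compounds plus 20 nM camptothecin for at least 48 h at 37 C; viability read as ATP content by CellTiter-Glo luminescence.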
VP16 counter: Gal4-VP16 reporter inhibition counter-screen | Drosophila S2 Gal4-VP16 UAS-luciferase, luminescence, 20 h | Potency, µM (highest dose often 53.6 µM), inactives show at the highest dose activity, negative = inhibition, most hits filed as inhibitors | actives 3.5% (n = 310,000) | AID 2546;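 note: Gal4-VP16 expression switched on by copper sulfate through the metallothionein promoter; potency is the fitted concentration of half-maximal effect; nearly all actives have a fitted effect of over 50% in size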
ELG1 repair inh: ELG1-dependent DNA repair inhibition; HEK293T ELG1-luciferase reporter, luminescence, 16 h; DNA damage induced by 5-fluorouridine; Potency, µM (doses to about 46.1 µM), for inactives: top-dose activity change, negative = inhibition, most hits filed as inhibitors; actives 2.3% (n = 330,000); note: potency is the fitted concentration of half-maximal effect; nearly all actives have a fitted effect of over 55% in size
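Cells (2,000 per well) received 5-fluorouridine plus test compound or DMSO and were incubated 16 hr at 37 °C, 5% CO2. Luciferase activity was read by luminescence 30 min after ONE-Glo addition; signal suppression marked inhibition of damage-induced ELG1 function.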
RORgamma inh: blocks mouse ROR gamma transcriptional activity; Drosophila S2 Gal4-RORgamma UAS-luciferase reporter, 20 h; Potency, µM (top dose mostly 53.6 µM), without a hit: top-dose activity change, negative = inhibition, usual class: inhibitors; P51450; AID 2551; actives 5.4% (n = 310,000); note: potency is the fitted concentration of half-maximal effect; nearly all actives have a fitted effect of over 60% in size
Target sequence (P51450 whole entry, looked up, the tested form may be a part): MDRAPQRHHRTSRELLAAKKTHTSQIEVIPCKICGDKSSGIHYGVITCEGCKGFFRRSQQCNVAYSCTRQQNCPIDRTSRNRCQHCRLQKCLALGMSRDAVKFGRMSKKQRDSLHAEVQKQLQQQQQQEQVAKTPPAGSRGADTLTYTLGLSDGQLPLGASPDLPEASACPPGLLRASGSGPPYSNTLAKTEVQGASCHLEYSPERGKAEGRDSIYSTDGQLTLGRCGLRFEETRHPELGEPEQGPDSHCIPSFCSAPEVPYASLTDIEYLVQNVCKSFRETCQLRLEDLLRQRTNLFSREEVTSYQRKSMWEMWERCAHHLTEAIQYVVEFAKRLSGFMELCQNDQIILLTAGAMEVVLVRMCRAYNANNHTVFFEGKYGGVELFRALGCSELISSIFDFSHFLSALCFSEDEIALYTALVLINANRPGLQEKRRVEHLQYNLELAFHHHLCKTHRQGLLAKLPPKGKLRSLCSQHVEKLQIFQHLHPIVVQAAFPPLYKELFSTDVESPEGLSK
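Drosophila S2 cells stably expressing Gal4-DBD/mouse RORγ fusion under metallothionein promoter plus UAS-luciferase; compound 1 h, then 700 uM CuSO4 induction for 20 h at ambient temperature; inhibition read as reduced luminescence.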
The depositor's hits bear a star; [ ] = dose if it differs, or a comment. Unless noted, calls come from the whole dose curve; as a rule, active = well fitted curve in the direction sought with a large enough effect; inconclusive = small, poorly fitted or top-dose-only effect, or another doubt; inactive = no such curve, though single readings can be large; an effect the other way counts as inactive or inconclusive. % is set by controls: 0 for no effect and ±100 for the full control effect.

`CCOC(=O)[C@]12CCC=C1N(Cc1ccc(Cl)cc1Cl)C(=O)[C@H](CC(=O)NCCCN1CCCC1=O)C2` gave TDP1 cell noCPT inconclusive, IL-1B inflam inh -12.0 and DT40 TDP1 CPT 18.4µM*.
O=C(Nc1nc(-c2cc(F)ccc2F)cs1)C1=COCCO1 was read as TDP1 cell noCPT inconclusive, IL-1B inflam inh -13.1, DT40 TDP1 CPT 18.4µM* and ELG1 repair inh inconclusive.
CCc1cc(C(=O)c2ccccc2)c(N)s1 was read as TDP1 cell noCPT inconclusive, IL-1B inflam inh -8.5, DT40 TDP1 CPT 25.9µM*, VP16 counter 4.5%, ELG1 repair inh -0.2% and RORgamma inh -18.2%.
Screening COc1ccc(-n2cccc2/C=C/[N+](=O)[O-])cc1 returned TDP1 cell noCPT 3.26µM*, IL-1B inflam inh -103.1*, DT40 TDP1 CPT 2.31µM*, VP16 counter inconclusive, ELG1 repair inh 23.1µM* and RORgamma inh 10µM*.
Screening COc1ccc(N=C2C(=S)N(c3ccc(OC)cc3)C(=NS(=O)(=O)c3ccccc3)N2c2ccccc2)cc1 returned TDP1 cell noCPT 1.46µM*, IL-1B inflam inh -4.6 and DT40 TDP1 CPT 1.46µM*.
`COc1ccc(C2C(C(=O)Nc3cc(C)on3)c3ccccc3C(=O)N2C)cc1` (stereo unspecified) gave TDP1 cell noCPT 5.2%, IL-1B inflam inh -5.6, DT40 TDP1 CPT inconclusive, VP16 counter -5.5%, ELG1 repair inh -7.6% and RORgamma inh 3.2%.
OCCCNc1ncnc2c1ncn2[C@H]1CN(Cc2ccco2)C[C@@H](CO)O1 was read as TDP1 cell noCPT -0.5%, IL-1B inflam inh 24.7 and DT40 TDP1 CPT 5.7%.
Screening O=C(c1ccc(Cl)c([N+](=O)[O-])c1)N1CCCc2ccccc21 returned TDP1 cell noCPT inconclusive, IL-1B inflam inh 7.2, DT40 TDP1 CPT inconclusive, VP16 counter 4.8%, ELG1 repair inh inconclusive and RORgamma inh 22.3%.
For CCCCNC(=O)C1(C)CCN1C(=O)c1ccc(OC)c(F)c1 (stereo unspecified) the results were TDP1 cell noCPT -14.7%, IL-1B inflam inh -4.6 and DT40 TDP1 CPT inconclusive.
For CCOC(=O)c1c(NC(C)=O)c2c3c(sc2n1Cc1nc(-c2ccc(Cl)cc2)oc1C)CCCC3 the results were TDP1 cell noCPT -21.0% and DT40 TDP1 CPT inconclusive.
For O=S(=O)(/N=C(/Nc1cccnc1Cl)c1ccccc1)c1ccccc1 the results were TDP1 cell noCPT 7.8%, IL-1B inflam inh 0.3, DT40 TDP1 CPT 5.9% and ELG1 repair inh 0.1%.
For Cc1ccc(-n2nc3c(N4CCC(C(=O)NC5CCC(C)CC5)CC4)nnc(C)c3c2C)cc1 (stereo unspecified) the results were TDP1 cell noCPT 20.6µM* and DT40 TDP1 CPT 14.6µM*.
For CC1=C(C(=O)Nc2cccnc2)C(c2ccc(F)cc2)n2nc(SCc3ccccc3)nc2N1 (stereo unspecified) the results were TDP1 cell noCPT -13.1% and DT40 TDP1 CPT -3.5%.
For CC(C)CCN1CCc2nc(COc3ccccc3)c3c(c2C1)COC(C)C3 (stereo unspecified) the results were VP16 counter 0.4%[10 µM] and RORgamma inh 0.6%[10 µM].
Screening COc1ccc(Nc2nc(C)nc3sc4c(c23)CCC4)cc1O returned TDP1 cell noCPT 13µM*, IL-1B inflam inh 50.0, DT40 TDP1 CPT 14.6µM*, VP16 counter -11.2%, ELG1 repair inh -6.0% and RORgamma inh -25.6%.
For CCCN1C(C(=O)c2ccccc2)=C(OC(=O)c2ccc(F)cc2)c2ccccc2S1(=O)=O the results were TDP1 cell noCPT 4.61µM* and DT40 TDP1 CPT 5.17µM*.
For COc1ccc(-n2c(=O)c3c4c(sc3n(CC(=O)Nc3cc(C)[nH]n3)c2=O)CCC4)c(OC)c1 the results were TDP1 cell noCPT inconclusive, IL-1B inflam inh -24.1, DT40 TDP1 CPT -24.2%, VP16 counter -2.6%, ELG1 repair inh -20.1% and RORgamma inh 20.4%.
CCc1cc(Cn2nc(-c3ccccc3)cc2C(=O)NCc2cccs2)on1 was read as TDP1 cell noCPT inconclusive, IL-1B inflam inh -72.6*, DT40 TDP1 CPT 16.4µM* and ELG1 repair inh inconclusive.
For CC/C=C\C/C=C\C/C=C\C/C=C\C/C=C\C/C=C\CCC(N)=O the results were VP16 counter -2.4% and RORgamma inh -0.7%.
`COc1ccc(NC(=O)c2c(Nc3ccccc3)sc(C(=O)c3ccc(F)cc3)c2N)cc1` gave TDP1 cell noCPT 2.06µM*, IL-1B inflam inh -0.1, DT40 TDP1 CPT 2.31µM*, VP16 counter 12.6µM*, ELG1 repair inh inconclusive and RORgamma inh -120.3%.
For COc1ccc(-c2cc(C(=O)Nc3ccc(S(N)(=O)=O)cc3)c3ccccc3n2)cc1OC the results were TDP1 cell noCPT inconclusive, IL-1B inflam inh 13.0, DT40 TDP1 CPT -9.8%, VP16 counter -0.8%, ELG1 repair inh 1.9% and RORgamma inh -2.7%.
`COc1ccc(C(=O)Nc2cc(C)on2)c(OC)c1` gave TDP1 cell noCPT 11.1%, IL-1B inflam inh -15.0, DT40 TDP1 CPT -0.3%, VP16 counter -17.3%, ELG1 repair inh inconclusive and RORgamma inh -32.1%.
For Cc1ccc(OCCOC(=O)CN2C(=O)NC3(CCCC3)C2=O)cc1 the results were TDP1 cell noCPT -24.7%, IL-1B inflam inh -9.6, DT40 TDP1 CPT inconclusive and ELG1 repair inh 6.3%.
COc1cc(C)ccc1S(=O)(=O)N1CCN(C23CC4CC(CC(C4)C2)C3)CC1 was read as TDP1 cell noCPT 16.4µM*, IL-1B inflam inh -5.6, DT40 TDP1 CPT inconclusive, VP16 counter -13.1%, ELG1 repair inh -1.1% and RORgamma inh -6.1%.
Screening CC(=O)c1ccc(N2CCN(C(=O)c3cc4cc5cc(C)ccc5nc4s3)CC2)cc1 returned TDP1 cell noCPT 18.8% and DT40 TDP1 CPT -3.2%.
O=C1C=CC(=Nc2ccc3c(c2)Cc2ccccc2-3)O1 was read as TDP1 cell noCPT 8.9%, IL-1B inflam inh -5.5 and DT40 TDP1 CPT 6.9%.
Screening CC(=O)Nc1ccc(NC(=O)C23CC4CC(C2)CC(n2cnc(Br)n2)(C4)C3)cc1 returned TDP1 cell noCPT -18.0%, IL-1B inflam inh 0.0, DT40 TDP1 CPT 5.5%, VP16 counter 2.3%, ELG1 repair inh -2.7% and RORgamma inh 9.3%.
Screening O=S1(=O)NC2c3ccccc3CC2O1 (stereo unspecified) returned TDP1 cell noCPT inconclusive, IL-1B inflam inh 7.4, DT40 TDP1 CPT 11.6µM*, VP16 counter 0.1%, ELG1 repair inh 3.1% and RORgamma inh 13.8%.
